# Test results reported in the supplement of paper PMC8728848.
# Only a selection was taken, and the strongest signals are over-represented in it overall.
# B1: SHCBP1-GST (Homo sapiens), Q8NEM2 (protein)
# chain: MADGSLTGGGLEAAAMAPERMGWAVEQELASLEKGLFQDEDSCSDCSYRDKPGSSLQSFMPEGKTFFPEIFQTNQLLFYERFRAYQDYILADCKASEVQEFTAEFLEKVLEPSGWRAVWHTNVFKVLVEITDVDFAALKAVVRLAEPYLCDSQVSTFTMECMKELLDLKEHRLPLQELWVVFDDSGVFDQTALAIEHVRFFYQNIWRSWDEEEEDEYDYFVRCVEPRLRLHYDILEDRVPSGLIVDYHNLLSQCEESYRKFLNLRSSLSNCNSDSEQENISMVEGLKLYSEMEQLKQKLKLIENPLLRYVFGYQKNSNIQAKGVRSSGQKITHVVSSTMMAGLLRSLLTDRLCQEPGEEEREIQFHSDPLSAINACFEGDTVIVCPGHYVVHGTFSIADSIELEGYGLPDDIVIEKRGKGDTFVDCTGADIKISGIKFVQHDAVEGILIVHRGKTTLENCVLQCETTGVTVRTSAEFLMKNSDLYGAKGAGIEIYPGSQCTLSDNGIHHCKEGILIKDFLDEHYDIPKISMVNNIIHNNEGYGVVLVKPTIFSDLQENAEDGTEENKALKIQTSGEPDVAERVDLEELIECATGKMELCARTDPSEQVEGNCEIVNELIAASTQKGQIKKKRLSELGITQADDNLMSQEMFVGIVGNQFKWNGKGSFGTFLF
# Assays:
# Test in all cases: glycan array binding signal (z-score within array); higher = stronger binding
# Settings in all cases: glycan notation: IUPAC condensed, linker removed
# [1] = target: Gal(b1-4)GlcNAc(b1-2)[Gal(b1-4)GlcNAc(b1-4)]Man(a1-3)[GlcNAc(b1-4)][Gal(b1-4)GlcNAc(b1-2)Man(a1-6)]Man(b1-4)GlcNAc(b1-4)GlcNAc
# How it was run: (§1)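 Arrays were curated from the Consortium for Functional Glycomics database, 3228 in total, and kept only where the protein sequence was available. Binding is expressed as a within-array Z-score. This score was averaged across arrays of the same protein sequence at different concentrations or buffers and across linkers, and negative values can be read as non-binding.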
# [2] = target: Gal(b1-4)GlcNAc(b1-2)[Gal(b1-4)GlcNAc(b1-6)]Man(a1-6)[Gal(b1-4)GlcNAc(b1-2)Man(a1-3)]Man(b1-4)GlcNAc(b1-4)[Fuc(a1-6)]GlcNAc
# How it was run: as §1
# [3] = target: Gal(b1-4)GlcNAc(b1-2)[Gal(b1-4)GlcNAc(b1-6)]Man(a1-6)[GlcNAc(b1-4)][Gal(b1-4)GlcNAc(b1-2)[Gal(b1-4)GlcNAc(b1-4)]Man(a1-3)]Man(b1-4)GlcNAc(b1-4)[Fuc(a1-6)]GlcNAc
# How it was run: as §1
# [4] = target: Gal(b1-4)GlcNAc(b1-3)Gal(b1-3)GalNAc
# How it was run: as §1
# [5] = target: Gal(b1-4)GlcNAc(b1-3)Gal(b1-4)GlcNAc(b1-2)Man(a1-3)[Gal(b1-4)GlcNAc(b1-3)Gal(b1-4)GlcNAc(b1-2)Man(a1-6)]Man(b1-4)GlcNAc(b1-4)[Fuc(a1-6)]GlcNAc
# How it was run: as §1
# [6] = target: Gal(b1-4)GlcNAc(b1-3)Gal(b1-4)GlcNAc(b1-2)[Gal(b1-4)GlcNAc(b1-3)Gal(b1-4)GlcNAc(b1-6)]Man(a1-6)[Gal(b1-4)GlcNAc(b1-3)Gal(b1-4)GlcNAc(b1-2)Man(a1-3)]Man(b1-4)GlcNAc(b1-4)[Fuc(a1-6)]GlcNAc
# How it was run: as §1
# [7] = target: Gal(b1-4)GlcNAc(b1-3)Gal(b1-4)GlcNAc(b1-3)Gal(b1-4)GlcNAc(b1-3)Gal(b1-4)GlcNAc(b1-2)Man(a1-3)[Gal(b1-4)GlcNAc(b1-3)Gal(b1-4)GlcNAc(b1-3)Gal(b1-4)GlcNAc(b1-3)Gal(b1-4)GlcNAc(b1-2)Man(a1-6)]Man(b1-4)GlcNAc(b1-4)[Fuc(a1-6)]GlcNAc
# How it was run: as §1
# [8] = target: Gal(b1-4)GlcNAc(b1-3)Gal(b1-4)GlcNAc(b1-3)Gal(b1-4)GlcNAc(b1-3)Gal(b1-4)GlcNAc(b1-2)[Gal(b1-4)GlcNAc(b1-3)Gal(b1-4)GlcNAc(b1-3)Gal(b1-4)GlcNAc(b1-3)Gal(b1-4)GlcNAc(b1-6)]Man(a1-6)[Gal(b1-4)GlcNAc(b1-3)Gal(b1-4)GlcNAc(b1-3)Gal(b1-4)GlcNAc(b1-3)Gal(b1-4)GlcNAc(b1-2)Man(a1-3)]Man(b1-4)GlcNAc(b1-4)[Fuc(a1-6)]GlcNAc
# How it was run: as §1
# Gal3S(b1-3)GalNAc = target: Gal3S(b1-3)GalNAc
# How it was run: as §1
# [9] = target: Gal3S(b1-4)[Fuc(a1-3)]GlcNAc6S
# How it was run: as §1
# Gal6P(b1-4)GlcNAc = target: Gal6P(b1-4)GlcNAc
# How it was run: as §1
# GalNAc(a1-3)GalNAc = target: GalNAc(a1-3)GalNAc
# How it was run: as §1
# GalNAc(b1-4)GlcNAc = target: GalNAc(b1-4)GlcNAc
# How it was run: as §1
# [10] = target: GalNAc(b1-4)GlcNAc(b1-2)Man(a1-3)[GalNAc(b1-4)GlcNAc(b1-2)Man(a1-6)]Man(b1-4)GlcNAc(b1-4)GlcNAc
# How it was run: as §1
# GalNAc(b1-4)GlcNAc6S = target: GalNAc(b1-4)GlcNAc6S
# How it was run: as §1
# [11] = target: GlcNAc(a1-4)Gal(b1-4)GlcNAc(b1-3)Gal(b1-4)[Fuc(a1-3)]GlcNAc(b1-3)Gal(b1-4)[Fuc(a1-3)]GlcNAc
# How it was run: as §1
# [12] = target: GlcNAc(b1-3)Gal(b1-4)GlcNAc(b1-6)[GlcNAc(b1-3)]Gal(b1-4)GlcNAc
# How it was run: as §1
# GlcNAc(b1-3)Man = target: GlcNAc(b1-3)Man
# How it was run: as §1
# [13] = target: Neu5Ac(a2-3)Gal(b1-3)GalNAc(b1-4)[Neu5Ac(a2-3)]Gal(b1-4)Glc
# How it was run: as §1
# [14] = target: Neu5Ac(a2-3)Gal(b1-3)GlcNAc(b1-2)Man(a1-3)[Neu5Ac(a2-3)Gal(b1-3)GlcNAc(b1-2)Man(a1-6)]Man(b1-4)GlcNAc(b1-4)GlcNAc
# How it was run: as §1
# [15] = target: Neu5Ac(a2-3)Gal(b1-4)GlcNAc(b1-3)Gal(b1-4)GlcNAc(b1-6)[Gal(b1-3)]GalNAc
# How it was run: as §1
# [16] = target: Neu5Ac(a2-3)Gal(b1-4)[Fuc(a1-3)]GlcNAc(b1-3)Gal
# How it was run: as §1
# [17] = target: Neu5Ac(a2-6)Gal(b1-4)GlcNAc(b1-3)Gal(b1-4)GlcNAc
# How it was run: as §1
# [18] = target: Neu5Ac(a2-6)Gal(b1-4)GlcNAc(b1-3)Gal(b1-4)GlcNAc(b1-3)Gal(b1-4)GlcNAc(b1-2)Man(a1-3)[Neu5Ac(a2-6)Gal(b1-4)GlcNAc(b1-3)Gal(b1-4)GlcNAc(b1-3)Gal(b1-4)GlcNAc(b1-2)Man(a1-6)]GalNAc
# How it was run: as §1
# [19] = target: Neu5Ac(a2-6)Gal(b1-4)GlcNAc(b1-3)GalNAc
# How it was run: as §1
# [20] = target: Neu5Ac(a2-6)Gal(b1-4)GlcNAc(b1-6)GalNAc
# How it was run: as §1
# [21] = target: Neu5Ac(a2-8)Neu5Ac(a2-3)[GalNAc(b1-4)]Gal(b1-4)Glc
# How it was run: as §1
# [22] = target: Neu5Ac(a2-8)Neu5Ac(a2-8)Neu5Ac(a2-8)Neu5Ac(a2-3)[GalNAc(b1-4)]Gal(b1-4)Glc
# How it was run: as §1
# [23] = target: Neu5Gc(a2-3)Gal(b1-3)[Fuc(a1-4)]GlcNAc
# How it was run: as §1
binder,measurement,setting,value
B1,glycan array binding signal (z-score),[1],0.176
same,glycan array binding signal (z-score),[2],5.01
same,glycan array binding signal (z-score),[3],-0.032
same,glycan array binding signal (z-score),[4],-0.645
same,glycan array binding signal (z-score),[5],0.801
same,glycan array binding signal (z-score),[6],2.1
same,glycan array binding signal (z-score),[7],3.03
same,glycan array binding signal (z-score),[8],0.056
same,glycan array binding signal (z-score),Gal3S(b1-3)GalNAc,-0.165
same,glycan array binding signal (z-score),[9],-0.428
same,glycan array binding signal (z-score),Gal6P(b1-4)GlcNAc,-0.929
same,glycan array binding signal (z-score),GalNAc(a1-3)GalNAc,-0.406
same,glycan array binding signal (z-score),GalNAc(b1-4)GlcNAc,-0.137
same,glycan array binding signal (z-score),[10],2.96
same,glycan array binding signal (z-score),GalNAc(b1-4)GlcNAc6S,-0.496
same,glycan array binding signal (z-score),[11],2.67
same,glycan array binding signal (z-score),[12],-0.274
same,glycan array binding signal (z-score),GlcNAc(b1-3)Man,-0.054
same,glycan array binding signal (z-score),[13],0.166
same,glycan array binding signal (z-score),[14],-0.428
same,glycan array binding signal (z-score),[15],-0.09
same,glycan array binding signal (z-score),[16],-0.924
same,glycan array binding signal (z-score),[17],-1.12
same,glycan array binding signal (z-score),[18],2.65
same,glycan array binding signal (z-score),[19],2.41
same,glycan array binding signal (z-score),[20],-0.322
same,glycan array binding signal (z-score),[21],-0.847
same,glycan array binding signal (z-score),[22],0.231
same,glycan array binding signal (z-score),[23],0.247
